Bioassay records as filed in PubChem.
HepG2 tox-1: qHTS for Inhibitors of TGF-b: Cytotox Counterscreen | HepG2 CAGA-GFP viability, ATP luminescence, 18 h | Potency, µM (titrated, usually from 46.1 µM), without a hit: at the highest dose activity change, negative = cytotoxicity, usual class: cytotoxic | 410,000 tested, 0.76% active; note: potency is the fitted concentration of half-maximal effect
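CellTiter-Glo luminescence gave cytotoxicity after 18 hours at 37 degrees C. The cells were HepG2 CAGA-GFP in 1% FBS DMEM, stimulated with 500 pg/mL TGF-beta after compound addition. %Activity was normalised to no-cell wells (complete cell-killing) and DMSO (no toxicity), and curves were fitted and classified.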
CtBP-E1A blk: qHTS Assay for Inhibitors of the CtBP/E1A Interaction; CtBP / adenovirus E1A interaction (AlphaScreen); AlphaScreen GST-E1A/His-CtBP binding, 1536-well; stronger effect = lower value; activity change, % (concentration not given with the values); 340,000 tested, 0.49% active; in the data active = activity change below about -65%; inconclusive = mostly about -30% to -63%; note: % is set by controls: 0 for no effect and ±100 for the full control effect
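Protein mix (5X: 125 nM each GST-E1A, His-CtBP) was incubated with pinned compound 2 h at 37 deg C in dark, in 50 mM Tris pH 8.0 buffer with 300 mM NaCl. Glutathione donor and nickel acceptor beads followed; AlphaScreen signal read after 1 h.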
ATXN viability: Viability Counterscreen for Primary qHTS for Inhibitors of ATXN expression; S2 cells (HEK-293 line with an ATXN2-luciferase reporter) viability, CellTiter-Fluor protease fluorescence, 24 h; AID 651635, 2014; Potency, µM (titrated, usually from 56.7 µM), usual class: cytotoxic; 400,000 tested, 0.49% active; note: potency is the fitted concentration of half-maximal effect; nearly all actives have a fitted effect of over 40% in size
ATXN2 expr inh: Primary qHTS for Inhibitors of ATXN expression; HEK-293 ATXN2-luciferase reporter, luminescence, 24 h; Potency, µM (top dose mostly 57 µM), for the others: at the highest dose activity change, negative = inhibition, actives largely listed as inhibitors; 360,000 tested, 0.72% active; AID 1745845, 2022; note: potency is the fitted concentration of half-maximal effect; % is set by controls: 0 for no effect and ±100 for the full control effect; nearly all actives have a fitted effect of over 55% in size
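ATXN2-luciferase reporter cells (luciferase flanked by upstream and downstream ATXN2 gene portions) were treated 24 h at 37 °C with compounds at up to 57 uM. SteadyGlo luminescence gave expression; GF-AFC fluorescence gave viability.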
TGFb inhibitor: qHTS for Inhibitors of TGF-b. 410,000 tested, 1.2% active. Potency, µM (highest dose often 46.1 µM), for inactives: top-dose activity, negative = inhibition, most hits filed as inhibitors. HepG2 CAGA-GFP TGF-b/SMAD3 reporter, GFP fluorescence, 18 h; TGF-beta stimulated, 500 pg/mL final; note: potency is the fitted concentration of half-maximal effect; % is set by controls: 0 for no effect and ±100 for the full control effect; nearly all actives have a fitted effect of over 65% in size
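Using HEPG2 CAGA-GFP reporter cells at 1000 cells/well, we pinned test compounds, stimulated with recombinant TGF-beta (500 pg/mL final) and measured total well GFP after 18 h.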
Six1-Eya2 inh: qHTS Assay for Inhibitors of the Six1/Eya2 Interaction; 360,000 tested, 0.56% active; Homeobox protein SIX1 (Homo sapiens) + Protein phosphatase EYA2 (Homo sapiens), …; activity change, % (no concentration beside the values); AID 651725, 2012; AlphaScreen GST-Six1/His-Eya2 binding, biochemical; stronger effect = lower value; in the data active = activity change below about -65%; inconclusive = mostly about -30% to -63%; note: % is set by controls: 0 for no effect and ±100 for the full control effect
Target sequence (O00167 whole entry, looked up): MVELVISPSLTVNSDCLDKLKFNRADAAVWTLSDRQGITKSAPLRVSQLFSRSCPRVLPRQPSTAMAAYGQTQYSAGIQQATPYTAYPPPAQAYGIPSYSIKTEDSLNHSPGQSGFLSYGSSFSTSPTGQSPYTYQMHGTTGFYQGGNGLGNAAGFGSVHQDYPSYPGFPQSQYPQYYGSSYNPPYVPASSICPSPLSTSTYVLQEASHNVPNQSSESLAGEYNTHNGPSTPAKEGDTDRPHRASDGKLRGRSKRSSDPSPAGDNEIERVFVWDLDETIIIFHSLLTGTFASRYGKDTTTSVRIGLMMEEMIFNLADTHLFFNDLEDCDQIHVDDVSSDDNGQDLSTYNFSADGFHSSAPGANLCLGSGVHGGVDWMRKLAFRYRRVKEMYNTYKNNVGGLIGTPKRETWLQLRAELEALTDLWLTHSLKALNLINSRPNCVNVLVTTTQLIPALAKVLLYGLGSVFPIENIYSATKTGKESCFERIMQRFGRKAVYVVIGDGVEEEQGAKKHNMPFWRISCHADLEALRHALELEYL
Target sequence (Q15475 whole entry, looked up): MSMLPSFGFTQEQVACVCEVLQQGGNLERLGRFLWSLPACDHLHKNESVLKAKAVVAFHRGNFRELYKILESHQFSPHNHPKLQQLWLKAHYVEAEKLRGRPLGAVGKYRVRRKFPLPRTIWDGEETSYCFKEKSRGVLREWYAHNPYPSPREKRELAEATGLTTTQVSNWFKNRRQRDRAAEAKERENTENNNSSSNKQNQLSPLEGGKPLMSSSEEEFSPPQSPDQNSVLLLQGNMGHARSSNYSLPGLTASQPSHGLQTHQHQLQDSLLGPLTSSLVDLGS
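Homogeneous AlphaScreen proximity assay pairing GST-Six1 with His-tagged Eya2 (added as 5X mix: 250 nM and 500 nM) in 50 mM Tris pH 8.0, 300 mM NaCl, 1 mM TCEP. Glutathione donor and nickel acceptor beads; 1 h, 37 °C, dark.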
TGFb confirm: qHTS for Inhibitors of TGF-b: Confirmation of Cherry Picks; 1,600 tested, 63% active; AID 720534, 2013; Potency, µM (top dose mostly 46.1 µM), for inactives: top-dose activity, negative = inhibition, most hits filed as inhibitors; HepG2 CAGA-GFP TGF-b reporter, GFP fluorescence, 18 h; cells stimulated with TGF-beta, 500 pg/mL; shares compounds with TGFb inhibitor; note: potency is the fitted concentration of half-maximal effect; % is set by controls: 0 for no effect and ±100 for the full control effect; nearly all actives have a fitted effect of over 65% in size
HepG2 tox-2: qHTS for Inhibitors of TGF-b: Cytotox Counterscreen for Cherry Picks. shares compounds with TGFb inhibitor. HepG2 CAGA-GFP viability, ATP luminescence, 18 h; cells stimulated with TGF-beta, 500 pg/mL. Potency, µM (titrated, usually from 46.1 µM), for the others: top-dose activity, negative = cytotoxicity, most hits filed as inhibitors. 1,600 tested, 27% active. AID 720535, 2013; note: potency is the fitted concentration of half-maximal effect; % is set by controls: 0 for no effect and ±100 for the full control effect; nearly all actives have a fitted effect of over 70% in size
CCL64 TGFb inh: qHTS for Inhibitors of TGF-b: CCL64 Cells Orthogonal Assay for Cherry Picks. shares compounds with TGFb inhibitor. CCL64 CAGA-GFP reporter, TGF-b stimulated, GFP fluorescence, 18 h. Potency, µM (highest dose often 46.1 µM), for inactives: at the highest dose activity, negative = inhibition, actives largely listed as inhibitors. 1,600 tested, 41% active; note: potency is the fitted concentration of half-maximal effect; nearly all actives have a fitted effect of over 65% in size
TGFb COP inh: qHTS for Inhibitors of TGF-b: Hit Validation in HepG2 Cells using COP promoter. shares compounds with TGFb inhibitor. HepG2 COP-GFP TGF-b reporter, GFP fluorescence, 18 h; cells stimulated by added recombinant TGF-beta. Potency, µM (top dose mostly 46.1 µM), without a hit: top-dose activity, negative = inhibition, most hits filed as inhibitors. 1,600 tested, 3% active; note: potency is the fitted concentration of half-maximal effect; nearly all actives have a fitted effect of over 70% in size
* hit, by the source's call; i = inactive; ? = inconclusive; . = no result shown. An excerpt weighted towards active compounds, which were near 2.8% of everything screened. Unless noted, calls come from the whole dose curve; as a rule, active = well fitted curve in the direction sought with a large enough effect; inconclusive = small, poorly fitted or top-dose-only effect, or another doubt; inactive = no such curve, though single readings can be large; an effect the other way counts as inactive or inconclusive.

SMILES	HepG2 tox-1	CtBP-E1A blk	ATXN viability	ATXN2 expr inh	TGFb inhibitor	Six1-Eya2 inh	TGFb confirm	HepG2 tox-2	CCL64 TGFb inh	TGFb COP inh
NC[C@H]1O[C@H](O[C@H]2[C@H](O)[C@@H](O[C@H]3O[C@H](CO)[C@@H](O)[C@H](N)[C@H]3O)[C@H](N)C[C@@H]2N)[C@H](O)[C@@H](O)[C@@H]1O	.	.	i	.	.	.	.	.	.	.
CCOc1ccccc1-n1c(CNc2ccc(F)cc2)nnc1SCC(=O)NCc1ccco1	2.3%	-23.5	?	0.1%	8.91µM*	-13.2	?	-2.1%	0.2%	3.5%
Cc1cc(Nc2cccc([N+](=O)[O-])c2)n2c(nc3ccccc32)c1C#N	-40.1%	-3.0	?	8.91µM*	1.58µM*	-12.3	?	?	5.17µM*	32.9%
O=C(CSc1nc(-c2cccs2)cc(C(F)(F)F)n1)Nc1ccccc1Cl	7.6%	.	i	-4.7%	-15.7%	.	.	.	.	.
Cc1ccc(-c2ccnc(-n3ncc(C(=O)N(C)CC4CCCN(C)C4)c3C)n2)o1 (stereo not drawn)	.	.	i	.	.	.	.	.	.	.
Cc1ccc(Cc2c(-c3ccc(Cl)cc3)nc3cc(C)c(Br)c(C)n23)cc1	-21.0%	4.3	i	5.0%	11.2µM*	-12.3	20.6µM*	-23.5%	-17.6%	-7.0%
O=S1(=O)Nc2c(cc(Cl)c3ccc(Cl)nc23)-c2ccccc21	1.9%	.	.	.	-0.8%	.	.	.	.	.
COc1ccc(/C=C/C(=O)NCC(=O)N/N=C/c2cc(Br)ccc2OC)cc1	-43.8%	7.2	i	-2.8%	-13.8%	-2.6	.	.	.	.
CS(=O)(=O)N1CCN(c2ccccc2NC(=O)c2ccc([N+](=O)[O-])o2)CC1	-26.3%	.	?	-37.2%	?	-10.2	.	.	.	.
CCN1CCCC1CN (stereo not drawn)	.	.	i	2.2%	.	.	.	.	.	.
CCCCCOC(=O)c1[nH]c2c(c1C)C(=O)CC(c1ccco1)C2 (stereo not drawn)	-5.7%	-9.5	?	-28.4%	0.794µM*	-1.8	1.16µM*	-2.4%	0.231µM*	-12.7%
O=C(O)[C@H](CC(=O)N1C[C@@H]2CCCC[C@H]2C1)Cc1ccccc1	.	.	.	11.6%	.	.	.	.	.	.
C=CCn1c(O)c(N=NC(=S)Nc2ccc(OC)cc2)c2ccccc21	-30.4%	-18.1	?	?	?	?	?	?	?	-12.1%
